This note sets out measurements from PubChem BioAssay (EPA / NIEHS).

The source made the active and inactive calls. How the source made its calls: active means hit-call score of the fitted dose curve at least 0.9, where 1 is the maximum; inactive means score below 0.9.

This assay is described as follows: APR_HepG2_CellCycleArrest_1hr: Apredica 1-hour HepG2 Assay for Cell Cycle Arrest (AID 2282666). Conditions: high-content imaging, actives raise or lower the signal. As to the method:
APR_HepG2_1hr is a cell-based, multiplexed-readout assay that uses HepG2, a human liver cell line, with measurements taken at 1 hour after chemical dosing in a 384-well plate.APR_HepG2_CellCycleArrest_1hr is one of 10 assay component(s) measured or calculated from the APR_HepG2_1hr assay. It is designed to make measurements of cell phenotype, a form of morphology reporter, as detected with fluorescence intensity signals by HCS Fluorescent Imaging technology.Data from the assay component APR_HepG2_CellCycleArrest_1hr was analyzed into 1 assay endpoint. This assay endpoint, APR_HepG2_CellCycleArrest_1hr, was analyzed with bidirectional fitting relative to DMSO as the negative control and baseline of activity. Using a type of morphology reporter, measures of all nuclear dna for gain or loss-of-signal activity can be used to understand the signaling at the pathway-level as they relate to the gene . Furthermore, this assay endpoint can be referred to as a primary readout, because this assay has produced multiple assay endpoints where this one serves a signaling function. To generalize the intended target to other relatable targets, this assay endpoint is annotated to the cell cycle intended target family, where the subfamily is arrest.
Cells were treated with dimethyl sulfoxide (DMSO) as a solvent control at a final concentration of 0.5% v/v or with compounds in DMSO with a resulting final DMSO concentration of 0.5% v/v. Compound treatment was done at concentrations of 0.39, 0.78, 1.56, 3.12, 6.24, 12.5, 25, 50, 100, and 200 uM in duplicate on each plate. Cells were treated with compounds for 1, 24, or 72 hr. Carbonyl […] m-chloro-phenylhydrazone (CCCP) and taxol were used as positive controls for mitochondrial function and cytoskeletal stability, respectively; DMSO served as the negative control for this experiment. Cells were fixed by the direct addition of 50 uL formaldehyde in Hank's Balanced Salt Solution (HBSS) to a final concentration of 3.7%. After incubation in the fixation medium for 30 min at room temperature (293-298 K), cells were rinsed twice with HBSS and treated with cell permeabilization buffer (16 uL of 0.5% Triton X-100) for 10 min at room temperature (293-298 K) before labeling. For mitochondrial membrane potential and mitochondrial measurements, pre-fixed cells were incubated with 50 uL of MitoTracker Red CMXRos (Invitrogen) at a concentration of 250 nM for 30 min before fixation. In the remaining cases, post-fixed cells were labeled by incubation with a multiplexed mixture of primary antibodies in HBSS for 60 min at room temperature (293-298 K) to detect immunoreactivity of c-Jun (1:500), phospho-histone H3 (1:100), phospho-histone H2A.x (1:200), p53 (1:400), alpha-tubulin (1:200) and Hoechst 33342 (2 ug/mL). Cells were labeled for multiplexed imaging on two separate plates: a) Hoechst 33342, MitoTracker Red, phospho-histone H3, and alpha-tubulin, and b) Hoechst 33342, phospho-histone H2A.x, and c-Jun. A final rinse with HBSS (50 uL) was performed before analysis. The primary and secondary antibodies for the proteins were phospho-histone H3 (rabbit anti-phospho-histone H3 and FITC-donkey anti-rabbit IgG), phospho-histone H2A.x (mouse anti-phospho-histone H2A.x and FITC-donkey anti-mouse IgG), c-Jun (rabbit anti-phospho-c-Jun and Cy3-donkey anti-rabbit IgG), p53 (sheep anti-p53 and Cy5-donkey anti-sheep IgG), alpha-tubulin (mouse anti-alpha-tubulin and Cy5-donkey anti-mouse IgG). These antibodies are available as the CellCiphr HepG2 assay kit (Millipore).Digital images of each well were captured using a Cellomics ArrayScan VTI (Thermo Scientific Cellomics) (0.8 NA objective, 0.63x optical coupler, and XF-93 filter set) at 20x magnification. The images were acquired using the autofocus feature of the ArrayScan instrument, which entails the following steps. First, the camera focuses on channel 1 (Hoechst 33342), where nuclei are identified. Second, a Z offset of 1 um is used for capturing mitochondria (MitoTracker Red). […]
For the compound `CCCCOC(=O)[C@@H](C)Oc1ccc(Oc2ccc(C(F)(F)F)cn2)cc1`, the call was inactive.

Take `S=C(S)NCCNC(=S)S.[Mn+2].[S-]C([S-])=NCCN=C([S-])[S-].[Zn+2]`: the call was inactive. On to `COc1nc(C)nc(NC(=O)NS(=O)(=O)c2ccccc2OCCCl)n1`, for which the result was inactive. The result for `S=C([S-])NCCNC(=S)[S-].[Mn+2]` reads “inactive”; that for `N#CSCSc1nc2ccccc2s1`, “inactive”; that for `COC(=O)c1c(Cl)nn(C)c1S(=O)(=O)NC(=O)Nc1nc(OC)cc(OC)n1`, “inactive”. For the compound `CCCCCCC(C)OC(=O)COc1nc(F)c(Cl)c(N)c1Cl` (stereo not given), the compound was called inactive. With `OB(O)O`, the compound was called inactive. Regarding `Cc1nn(C)c(Oc2ccccc2)c1C=NOCc1ccc(C(=O)OC(C)(C)C)cc1`, the result was inactive. Consider `CCCOC(=O)NCCCN(C)C`, for which the call was inactive. Take `CC1(C)C(C=C(Cl)Cl)C1C(=O)OCc1cccc(Oc2ccccc2)c1` (stereo not given): the call was inactive. On to `O=C(Nc1ccc([N+](=O)[O-])cc1Cl)c1cc(Cl)ccc1O`, for which the compound was classed as inactive. On to `CCCN(CCC)c1c([N+](=O)[O-])cc(C(F)(F)F)c(N)c1[N+](=O)[O-]`, for which the call was inactive.

Take `CCC(O)=C1C(=O)CC(C(=O)O)CC1=O` (stereo not given): the outcome was inactive. In the case of `CCCN(CCC)C(=O)SCC`, the outcome was inactive. The result for `CCNc1nc(N)nc(Cl)n1` reads “inactive”. Regarding `CCOC(=O)C(C)Oc1ccc(Oc2nc3ccc(Cl)cc3o2)cc1` (stereo not given), the outcome was inactive. For `O=C(O)C1(C(=O)Nc2ccc(Cl)cc2Cl)CC1`, the outcome was inactive.

As for `C=CCOC(Cn1ccnc1)c1ccc(Cl)cc1Cl` (stereo not given), the call was inactive.

For the compound `CCSC(=O)N(CC(C)C)CC(C)C`, the call was inactive. With `CCOC(=O)[C@H](C)Oc1ccc(Oc2nc3ccc(Cl)cc3o2)cc1` the entry was “inactive”; with `COC(=O)c1ccc(CNS(C)(=O)=O)cc1S(=O)(=O)NC(=O)Nc1nc(OC)cc(OC)n1`, “inactive”.

For the compound `c1ccc(Nc2ccccc2)cc1`, the call was inactive. With `COC(=O)CSc1cc(N=c2sc(=O)n3n2CCCC3)c(F)cc1Cl` the entry was “inactive”; with `Oc1ccc(C(c2ccc(O)cc2)C(Cl)(Cl)Cl)cc1`, “inactive”. With `CCCCCOC(=O)COc1cc(N2C(=O)C3=C(CCCC3)C2=O)c(F)cc1Cl` the entry was “inactive”. With `CCCOC(=O)c1ccc(C(=O)OCCC)nc1` the entry was “inactive”; with `COC(=O)c1ccc(I)cc1S(=O)(=O)NC(=O)Nc1nc(C)nc(OC)n1`, “inactive”. For the compound `COCCO`, the compound was called inactive. As for `CCCCOC(=O)C(C)Oc1ccc(Oc2ccc(C(F)(F)F)cn2)cc1` (stereo not given), the outcome was inactive. The result for `CC(C)(c1ccc(O)cc1)c1ccc(O)cc1` reads “inactive”; that for `CCCCC(CC)CN1C(=O)C2C3C=CC(C3)C2C1=O` (stereo not given), “inactive”. `CCN(CC)C(=O)c1cccc(C)c1`: the outcome was inactive. Regarding `COc1c(Cl)ccc(Cl)c1C(=O)O`, the call was inactive. Turning to `COC(=O)c1ccccc1C(=O)O`, the outcome was inactive. Turning to `COC(=O)c1cccc(C)c1S(=O)(=O)NC(=O)Nc1nc(OCC(F)(F)F)nc(N(C)C)n1`, the result was inactive. On to `CCCCC(CC)COC(=O)c1ccccc1C(=O)O` (stereo not given), for which the call was inactive. In the case of `CCOC(=O)C(C)Oc1ccc(Oc2cnc3cc(Cl)ccc3n2)cc1` (stereo not given), the compound was called inactive.

For the compound `CC(C)(C)[C@@H](O)[C@@H](Cc1ccc(Cl)cc1)n1cncn1`, the result was inactive.

In the case of `CCCCOCCOCCOCc1cc2c(cc1CCC)OCO2`, the outcome was inactive.
